# Experimental data from PubChem BioAssay AID720706 (Broad Institute, 2013).
# In all, about 350,000 compounds went through this assay and about 5,500 (1.6%) were called active.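 Rule for the calls: active = significant combined selectivity score with lowered wild-type GFP, culture density cut under 30%, mutant RFP and density less affected; inactive = any of these conditions unmet.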 This excerpt belongs to a sample that is enriched for actives.
# Assay: GFP drop in mixed WT/humanized-ribosome E. coli culture – GFP/RFP fluorescence, OD600, single point, bacterial rRNA inhibitor project, primary screen (AID 720706)
# Settings: E. coli WT GFP vs humanized-ribosome RFP mutants, 24 h; GFP signal change (wild-type ribosome): stronger effect = lower value, DMSO median 0, no signal -100; OD600 change: measured here: OD600 growth, DMSO median 0, no signal -100; RFP signal change: measured here: RFP humanized mutant strains, DMSO median 0, no signal -100, concentration not given here
Structure (SMILES),GFP signal change (wild-type ribosome),OD600 change,RFP signal change
CCCCCn1nnnc1-c1nc2cc3ccccc3cc2[nH]c1=O,-19.2% (active),-5.54%,8.22%
COc1ccc(/C=C/C(=O)Nc2cccnc2)cc1OC,-20.8% (active),-6.64%,-4.77%
COc1cc(OC)c(OC)cc1CN1CCN(C(=O)c2cccc3ccccc23)CC1,9.36% (inactive),7.23%,0.512%
O=C(NNS(=O)(=O)c1ccccc1)c1cnn(-c2ccc(Cl)cc2)c1C(F)(F)F,-40.1% (active),20.1%,3.85%
O=C(NCC[C@@H]1CC[C@@H](NC(=O)c2ccccc2F)[C@H](CO)O1)c1ccc2c(c1)OCO2,0.211% (inactive),0.175%,-1.31%
COc1ccc(OC)c(CN2CCN(C(=O)CNC(=O)c3cc(C)cc(C)c3)CC2)c1,4.96% (inactive),-6.51%,0.577%
Cc1cccc(OCC(=O)NC(=S)Nc2ccccc2N2CCOCC2)c1,-22.8% (active),-9.72%,1.75%
O=C(C[C@H]1C[C@H]2c3cc(NC(=O)C4CCOCC4)ccc3O[C@H]2[C@@H](CO)O1)NCC1CC1,2.89% (inactive),8.38%,-2.18%
CCCCn1c(-c2cccc(C)c2)nc2cc3[nH]c(=O)c(C(C)C)nc3cc21,-29.5% (inactive),-62%,13.5%
CCC(CC)c1nnc(NC(=O)C2CCN(C(=O)c3ccco3)CC2)s1,-22.2% (active),-16.6%,-5.86%
O=C(NCc1nnnn1-c1ccc(Cl)cc1)c1ccc2c(c1)OCO2,5.87% (inactive),4.9%,-2.26%
COc1ccc(/C=C2/CCCc3ccccc3C2=O)cc1,-37.4% (inactive),-62.5%,-10.8%
COc1ccccc1NC(=O)N[C@H]1CC[C@H](CCNS(=O)(=O)c2ccc(Cl)cc2)O[C@H]1CO,-12.2% (inactive),-10.8%,7.75%
CCOC(=O)C1C(=O)NCC1c1ccccc1 (stereo not drawn),8.68% (inactive),-9.73%,1%
COc1ccc(NC(=O)N(C)C[C@H]2OCCCC[C@H](C)Oc3ccc(NC(=O)NC4CCCCC4)cc3C(=O)N([C@@H](C)CO)C[C@@H]2C)cc1,1.21% (inactive),2.03%,2.63%
COC(=O)c1c(-c2ccc(C)cc2)csc1N,-1.07% (inactive),-0.1%,43.8%
Cc1ccc(O)c(NC(=S)NC(=O)COc2ccc(Br)cc2)c1,-23.6% (active),-13.5%,6.14%
COc1ccc(NS(=O)(=O)c2cccc(C(=O)NCCc3ccc(S(N)(=O)=O)cc3)c2)cc1,-0.729% (inactive),-4.13%,2.24%
CCC(=O)Nc1ccc2c(c1)C(=O)N(C)[C@H]1CC[C@H](CC(=O)NCC3CCCCC3)O[C@H]1CO2,-0.704% (inactive),-0.374%,-0.863%
C/C=C/c1cnc2c(c1)C(=O)N([C@H](C)CO)C[C@H](C)[C@H](CN(C)C(=O)c1cccc(F)c1)O2,2.26% (inactive),2.83%,-3.73%
CC(=O)N(C)C[C@@H]1Oc2ccc(N)cc2CC(=O)N(C)C[C@H]1C,1.8% (inactive),0.888%,-1%

Structure (SMILES),GFP signal change (wild-type ribosome),OD600 change,RFP signal change
O=C(Nc1ccc(Cl)cc1)C1c2cccc[n+]2CC(=O)N1Cc1ccc2c(c1)OCO2 (stereo not drawn),4.36% (inactive),0.665%,-2.94%
O=C(Nc1nnc(Cc2ccc(Cl)cc2)s1)c1cccnc1,-2.18% (inactive),2.81%,-2.51%
CCOC(=O)C1=C(N)N(c2ccc(C)cc2)C2=C(C(=O)CCC2)C1c1cccs1 (stereo not drawn),-21.7% (active),-17.5%,0.496%
O=C1CN(S(=O)(=O)Cc2ccccc2)C[C@@H]2[C@@H](c3ccc(C#Cc4cccc(F)c4)cc3)[C@@H](CO)N12,-6.58% (inactive),-36.6%,26.9%
CN1C(=O)c2cc(NC(=O)C3CCC3)ccc2OC[C@@H]2O[C@@H](CC(=O)NCCc3ccncc3)CC[C@H]21,5.03% (inactive),10.1%,-1.17%
O=C(CCN1CCCCC1)NCC[C@@H]1CC[C@H](NS(=O)(=O)c2cccc(Cl)c2)[C@H](CO)O1,3.52% (inactive),6.73%,1.99%
O=C(C1CCCC1)N1CC(=O)N2[C@H](CO)[C@H](c3ccc(Br)cc3)[C@@H]2C1,-0.977% (inactive),-0.944%,0.246%
CC1(C)CN(CCc2ccccc2)C(=O)[C@H]1CC(=O)Nc1ccc(Br)cc1,-6.21% (inactive),0.615%,-0.505%
CCC(=O)N[C@H]1CC[C@@H](CC(=O)NCC2CC2)O[C@@H]1CO,3.28% (inactive),7.08%,3.11%
C[C@@H]1CN([C@H](C)CO)C(=O)c2ccccc2-c2ccccc2CO[C@H]1CN(C)S(=O)(=O)c1ccsc1,-0.618% (inactive),-1.1%,-2.79%
COc1ccccc1-c1n[nH]nc1C1=CC(=O)CC(C)(C)C1,-4.29% (inactive),-12.1%,-0.515%
CCC(=O)N1CC(=O)N2[C@@H](CO)[C@H](c3ccc(C#CC4CCCC4)cc3)[C@@H]2C1,1.66% (inactive),-3.78%,-1.59%
CC(C)(C)c1ccc(CCC2OCC(CN3CCOCC3)O2)cc1 (stereo not drawn),-33.2% (active),-11.3%,-5.34%
CCOc1ccc(/C(O)=C2\C(=O)C(=O)N(c3ccc(OC)cc3)C2c2ccccc2[N+](=O)[O-])cc1 (stereo not drawn),-20.6% (active),6.17%,5.06%
O=[N+]([O-])c1cc(C(F)(F)F)ccc1NCCc1ccncc1,1.68% (inactive),6.66%,-1.21%
CN1c2ccc(-c3ccccc3)cc2[C@@H]2[C@@H](CCN2C(=O)NC2CCCC2)[C@H]1CO,-26.6% (inactive),-47.4%,16.9%
COc1ccc(NC(=O)N(C)C[C@@H]2Oc3ccc(NS(=O)(=O)c4ccc(C)cc4)cc3CC(=O)N([C@@H](C)CO)C[C@H]2C)cc1,0.124% (inactive),-3.65%,1.41%
CN(c1ccccc1)S(=O)(=O)c1ccc(C(=O)NCc2cccnc2)cc1,-0.96% (inactive),-21.8%,0.05%
Cc1ccc2cc(/C=N/Nc3ccc(C(=O)O)cc3)c(Cl)nc2c1,8.25% (inactive),-7.45%,2.99%
CO[C@@H]1CN(C)C(=O)c2cc(NS(=O)(=O)c3ccc(C)cc3)ccc2OC[C@H](C)N(Cc2nccs2)C[C@@H]1C,-2.96% (inactive),-14.7%,7.3%
